Screens as filed in PubChem BioAssay.
The list is not random: actives were taken first. Their share in the collection is about 12%.
Sfp PPTase inh = inhibitors of Bacillus subtilis Sfp phosphopantetheinyl transferase; Q9F4F7; Biochemical Sfp PPTase activity, qHTS; Potency, µM, most hits filed as inhibitors; 3.5% of 310,000 active; AID 1490;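 further: the enzyme is Sfp with the accession as filed and its product quenches rhodamine fluorescence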
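Reaction rates are the 30-min fluorescence difference (ex 525, em 598 nm) in wells containing 15 nM Sfp, 5 uM rhodamine-CoA and 12.5 uM BHQ-2-YbbR at pH 7.6 with 10 mM MgCl2.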
G9a block = G9a (human) methyltransferase inhibition; Q96KQ7; G9a H3K9 monomethylation, AlphaScreen, 2 h; Potency, µM (doses to about 102 µM), actives largely listed as inhibitors; 8.8% of 350,000 active; AID 504332; further: nearly all actives have a fitted effect of over 75% in size
Target sequence (Q96KQ7 913-1193 limits assumed): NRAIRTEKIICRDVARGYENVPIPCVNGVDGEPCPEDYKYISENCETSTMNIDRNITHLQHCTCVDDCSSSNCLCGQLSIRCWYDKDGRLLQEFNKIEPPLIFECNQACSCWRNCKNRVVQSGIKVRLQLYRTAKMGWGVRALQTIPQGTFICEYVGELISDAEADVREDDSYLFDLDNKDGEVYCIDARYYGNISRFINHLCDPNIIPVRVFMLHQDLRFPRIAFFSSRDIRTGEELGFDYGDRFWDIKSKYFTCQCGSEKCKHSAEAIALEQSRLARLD
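G9a (20 nM) was preincubated 15 min with compound, then reacted 2 h at room temperature with 500 nM biotin-H3K9 peptide and 20 µM SAM. Monomethyl-H3K9 detected by AlphaScreen using anti-H3K9me1 antibody.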
JMJD2A Tudor = blocks the human JMJD2A Tudor domain; AlphaScreen JMJD2A-Tudor / H3K4me3 peptide binding; Potency, µM (highest dose often 114 µM), most hits filed as inhibitors; 4.4% of 390,000 active; AID 504339; further: nearly all actives have a fitted effect of over 50% in size
HP1b binding inh = HP1-beta chromodomain-methylated histone interaction inhibition; Potency, µM (series often up to 114 µM), actives largely listed as inhibitors; 0.56% of 390,000 active; AlphaScreen HP1-beta / biotin-H3K9me3 peptide binding; AID 540317; P83916; further: nearly all actives have a fitted effect of over 70% in size
Target sequence (P83916 whole entry, looked up): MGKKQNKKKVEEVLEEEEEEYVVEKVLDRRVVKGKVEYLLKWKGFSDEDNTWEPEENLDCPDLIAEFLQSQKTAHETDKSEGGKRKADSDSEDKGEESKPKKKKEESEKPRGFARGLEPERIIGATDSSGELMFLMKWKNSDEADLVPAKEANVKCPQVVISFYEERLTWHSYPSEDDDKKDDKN
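AlphaScreen: HP1-beta (50 nM) preformed 30 min with biotin-H3(1-18)K9me3 peptide (50 nM) in PBS pH 7.4, 0.01% Tween-20. Compound added for 30 min at RT, then streptavidin donor/nickel chelate acceptor beads (10 ug/mL) for 30 min.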
BAZ2B block = inhibitors of human BAZ2B bromodomain; AlphaScreen BAZ2B-H3K14Ac peptide displacement; Q9UIF8; 4.4% of 360,000 active; Potency, µM (series often up to 114 µM), hits mostly inhibitors; further: nearly all actives have a fitted effect of over 60% in size
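AlphaScreen displacement: compounds (up to 110uM) incubated 30 min at room temperature with a preformed 50 nM BAZ2B/50 nM biotinylated H3K14Ac peptide complex in PBS pH 7.4 with Tween-20. Donor and acceptor beads at 10 ug/mL final added, 20 min light-protected before reading.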
Hits are given with their value; – = inactive; ? = inconclusive; · = no result given; ! = not confirmed by another sample; [ ] = another dose, or the depositor's remark. The call rests on the fitted dose curve; in most records, active means well fitted curve in the direction sought with a large enough effect; inconclusive means small, poorly fitted or top-dose-only effect, or another doubt; inactive means no such curve, though single readings can be large; an effect the other way counts as inactive or inconclusive.

SMILES	Sfp PPTase inh	G9a block	JMJD2A Tudor	HP1b binding inh	BAZ2B block
Cc1cc(-c2ccc(C)c(S(=O)(=O)NCCCN3CCN(c4ccccc4F)CC3)c2)on1	–	–	–	–	–
CCN(CC)C(=O)c1sc2c(c1C)c(=O)n(-c1ccc(Cl)c(Cl)c1)c(=O)n2CC(=O)Nc1cccc(OC)c1	·	–	–	–	–
CCCC/C=C1/CCC(CN(C)C)C1=O (stereo not given)	·	·	–	–	·
O=C1CN(/N=C/c2ccc(-c3ccc([N+](=O)[O-])cc3)o2)C(=O)N1	89.1µM!	–	·	·	·
CCc1ccc(N2CC(C(=O)N/N=C/c3ccccc3OC)CC2=O)cc1 (stereo not given)	–	–	?	–	–
COc1cc2c(cc1OC)CN(c1nc(CN3CCOCC3)nc3sc4c(c13)CCC(C)C4)CC2 (stereo not given)	–	14µM	25µM	?	32µM
O=C1/C(=C/c2ccc(O)c(O)c2)Oc2cc(O)ccc21	?	?	–	–	56µM
CCOc1ccc(CCNC(=O)CN2C(=O)COc3ccc(S(=O)(=O)N4CCOCC4)cc32)cc1	–	–	–	–	–
CN(Cc1ccco1)c1ccnc(-c2cccc(C#N)c2)n1	?	–[0.501 µM]	·	·	·
Cc1ccc(C(=O)c2coc3ccc(O)c(Cl)c23)cc1	–	–[12.7 µM]	–	–	–
O=S(=O)(Nc1cccc2cccnc12)c1cccs1	·	·	79µM	–	·
Cc1coc2c(C)c3oc(=O)c(CCC(=O)NCCC(=O)O)c(C)c3cc12	–	–	?	–	50µM
Cc1ccc(C)c(S(=O)(=O)c2c(C)cc(C)[nH]c2=O)c1	–	–	–	–	–
C/C=C\C=C\C(=O)N1CC2(CC(c3cccc(NC(=O)CC)c3)=NO2)C[C@H]1C(N)=O (stereo not given in full)	35.5µM	?	–	–	–
CC1(OC(=O)C2CCCC2)C(=O)C=C2C=C(c3ccsc3)OC=C2C1=O (stereo not given)	–	?	?	?	50µM
COc1ccc(NC(=O)C2C3C=CC4(O3)C2C(=O)N(CCCN2CCCCC2)C4C(=O)NC2CCCC(C)C2C)cc1 (stereo not given)	–	44.7µM	–	–	–
C=CCNc1oc(-c2ccc(OCC)cc2)nc1C#N	–	–	–	–	–
COc1ccc(NC(=O)CC(C)NCCCN2CCCC2=O)cc1 (stereo not given)	?	56µM	18µM	?	?
CN(C)/C=C\C(=C/C(=O)C(F)(F)F)Nc1ccccc1Oc1ccccc1	44.7µM	–	?	–	–
Cc1cccc(N2CCN(S(=O)(=O)c3ccc4c(c3)CC(=O)N4C)CC2)c1C	–	–	–	–	–
CCc1ccccc1N1CC(c2nc3ccccc3n2Cc2cccc(C)c2)CC1=O (stereo not given)	·	1µM	–	–	–
Cc1cccc(NC(=O)CSC2=Nc3ccccc3C3=NC(CC(=O)NCc4cccs4)C(=O)N23)c1 (stereo not given)	·	–	–	–	–
CCOC(=O)c1c(NC(=O)CSc2ncn[nH]2)sc(C(=O)N(C)C)c1C	·	50µM	–	–	–
Cc1ccc(OCC(O)CN2CCN(c3ccccn3)CC2)c(C)c1 (stereo not given)	–	50.1µM	–	–	–
Cc1cc(OC(C)C(=O)N(Cc2ccc(N(C)C)cc2)Cc2ccco2)ccc1Cl (stereo not given)	·	13µM	14µM	–	13µM
SMILES	Sfp PPTase inh	G9a block	JMJD2A Tudor	HP1b binding inh	BAZ2B block
Cc1onc(-c2c(F)cccc2Cl)c1C(=O)NC(=S)Nc1c(C)n(C)n(-c2ccccc2)c1=O	–	31.6µM	–	–	?
COc1ccc(OC)c(CCNc2nc3cc(OC)c(OC)cc3c3nc(-c4cccnc4)nn23)c1	·	–	–	–	–
CN1CCN(c2c(F)cc3c(=O)c(C(=O)O)cn4c3c2SCC4)CC1	–	7.9µM!	–	–	?
O=S(=O)(Cc1ccccc1)N1CCN(Cc2ccc(F)cc2Cl)CC1	–	·	–	–	–
O=S(=O)(NCCc1csc2nc(-c3ccc(Cl)cc3)nn12)c1cccs1	·	–	–	–	–
Cc1ccc(-c2nc(=S)c3c(n2Cc2ccco2)CC(C)(C)OC3)cc1	56µM	–[0.0925 µM]	–	–	–
COc1ccc(CCn2c(=O)c3cccnc3n(CC(=O)Nc3c(C)cc(C)cc3C)c2=O)cc1OC	·	–	–	–	–
O=C(/C=C/c1ccccc1[N+](=O)[O-])c1ccc(F)cc1	–	40µM	–	–	–
CCOC(=O)c1c(-c2ccc(C)cc2)csc1NC(=O)c1cc(=O)c2cc(C)cc(C)c2o1	·	7.08µM	–	?	–
COC(=O)c1scc(-c2ccc(C)cc2)c1S(=O)(=O)N1CCN(c2ccc(OC)cc2)CC1	·	11µM	?	?	?
COC(=O)c1ccc(C(NC(=O)OCc2ccccc2)/C(I)=C/[C@@H](C)C(=O)NCc2ccc(C)o2)cc1 (stereo not given in full)	39.8µM	·	·	·	·
N#CC1=C(N)Oc2c(ccc3ccccc23)C1c1cccs1 (stereo not given)	50µM	7.1µM	–	–	?
CCCCNc1nc(C)nc2c1nc(-c1ccccc1)n2CCN(C)C	–	·	·	·	·
COc1ccc2[nH]c(N=Nc3ccccc3C)c(O)c2c1	–	13µM	45µM	–	?
CCN1CCN(c2ccc(NC(=O)c3ccc4c(c3)OCCO4)cc2C)CC1	·	7.9µM	–	–	?
Cc1ccc(O)c(N)c1	·	–[0.501 µM]	–	–	–
O=C(NC(=S)Nc1ccc(N2CCOCC2)c(Cl)c1)c1cccs1	–	–	?	–	35.5µM
COc1cccc(NC(=O)/C=C/c2ccccc2[N+](=O)[O-])c1	–	?	–	–	?
Cc1cccc(OCCCCn2c(C3CC(=O)N(c4ccccc4Cl)C3)nc3ccccc32)c1 (stereo not given)	·	13µM	–	–	50µM
CCOc1ccc(CNC(=O)C2CCN(C(=O)N3CC(CC)Oc4ccccc43)CC2)cc1 (stereo not given)	·	–	–	–	–
Cc1cc(C)n2nc(C(=O)N/N=C/c3ccc(Cl)cc3)nc2n1	–	–	–	–	–
COc1cc2c(cc1N)-c1ccc(N)cc1C2	·	·	14.1µM	?	·
CCc1ccc(C(=O)NNc2cc(Cl)cc(Cl)c2)cc1	–	·	–	–	–
O=C(Nc1nc2c(F)cccc2s1)C1CC1	–	·	–	–	–
O=C(Nc1ccc(N2CCCCC2)cc1)c1cncc(Br)c1	–	79µM	–	–	?
SMILES	Sfp PPTase inh	G9a block	JMJD2A Tudor	HP1b binding inh	BAZ2B block
COc1cc(/C=C2\SC(=S)N(NS(=O)(=O)c3ccccc3)C2=O)cc(OC)c1OC	79.4µM	?	?	–	?
Cc1c(NC(=O)c2sc3ccccc3c2Cl)cccc1-c1nc2ccccc2o1	·	–	–	–	–
Cc1ccc(-c2ccc(CCC(=O)O)n2-c2cccc(C(=O)O)c2)cc1	–	44.7µM	–	–	–
Cn1cnc(S(=O)(=O)N2CCCC(C(=O)NCc3ccccc3Cl)C2)c1 (stereo not given)	·	–	–	–	–
Nc1cccc(Cl)c1N1CCOCC1	–	–[0.0925 µM]	20µM	?	–
Cc1cccc(-n2c(O)c(C=Nc3ccccc3)c3ccccc3c2=O)n1	–	?	11µM	?	–
